Data as given in article PMC11006913.
Positions count from the first letter of the chain named.

Columns and labels:
Assay in all cases: PBM; 200 nM protein, PBS
Conditions in all cases: dsDNA, one strand shown
ALX4 [1] = target: ALX4 (Homo sapiens, UniProt Q9H161 200-286)
ALX4 [2] = target: ALX4 (Homo sapiens, UniProt Q9H161 200-286, Q225E)
HOXD13 [3] = target: HOXD13 (Homo sapiens, UniProt P35453 263-343)
PROP1 [4] = target: PROP1 (Homo sapiens, UniProt O75360 56-141)
PROP1 [5] = target: PROP1 (Homo sapiens, UniProt O75360 56-141, R99H)
HOXD13 [6] = target: HOXD13 (Homo sapiens, UniProt P35453 263-343, T313A)
PROP1 [7] = target: PROP1 (Homo sapiens, UniProt O75360 56-141, F88S)
PAX4 [8] = target: T1, PAX4 (Homo sapiens, UniProt O43316 9-242, R200K)
T1 sequence: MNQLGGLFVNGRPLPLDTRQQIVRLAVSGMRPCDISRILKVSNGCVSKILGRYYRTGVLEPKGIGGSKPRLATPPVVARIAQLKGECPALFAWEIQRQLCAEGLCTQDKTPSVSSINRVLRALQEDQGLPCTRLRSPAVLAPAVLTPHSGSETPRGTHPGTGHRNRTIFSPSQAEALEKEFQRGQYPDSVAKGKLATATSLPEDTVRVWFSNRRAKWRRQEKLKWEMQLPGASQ

PAX4 [9] = target: T2, PAX4 (Homo sapiens, UniProt O43316 9-242)
T2 sequence: T1 sequence with K192R

HOXB6 [10] = target: HOXB6 (Homo sapiens, UniProt P17509 132-218, K202E)
ALX3 [11] = target: ALX3 (Homo sapiens, UniProt O95076 139-225, N203Q)
PAX4 [12] = target: T3, PAX4 (Homo sapiens, UniProt O43316 9-242, R200Q)
T3 sequence: T1 sequence with K192Q

PAX4 [13] = target: T4, PAX4 (Homo sapiens, UniProt O43316 9-242, F177V)
T4 sequence: T1 sequence with F169V, K192R

PAX4 [14] = target: T5, PAX4 (Homo sapiens, UniProt O43316 9-242, F177Y)
T5 sequence: T1 sequence with F169Y, K192R

PAX4 [15] = target: T6, PAX4 (Homo sapiens, UniProt O43316 9-242, R227W)
T6 sequence: T1 sequence with K192R, R219W

ALX3 [16] = target: ALX3 (Homo sapiens, UniProt O95076 139-225, N203S)
PRRX1 [17] = target: PRRX1 (Homo sapiens, UniProt P54821 80-166, F113S)
HOXA2 [18] = target: HOXA2 (Homo sapiens, UniProt O43364 129-215, R185T)
MSX2 [19] = target: MSX2 (Homo sapiens, UniProt P35548 130-214, R199I)
HOXA2 [20] = target: HOXA2 (Homo sapiens, UniProt O43364 129-215, R185K)
MSX2 [21] = target: MSX2 (Homo sapiens, UniProt P35548 130-214)
MSX2 [22] = target: MSX2 (Homo sapiens, UniProt P35548 130-214, F161Y)
HOXA2 [23] = target: HOXA2 (Homo sapiens, UniProt O43364 129-215, Y150S)
PRRX1 [24] = target: PRRX1 (Homo sapiens, UniProt P54821 80-166)
HOXA2 [25] = target: HOXA2 (Homo sapiens, UniProt O43364 129-215)
HOXB6 [26] = target: HOXB6 (Homo sapiens, UniProt P17509 132-218)
ALX1 [27] = target: ALX1 (Homo sapiens, UniProt Q15699 118-204, L144V)
ALX1 [28] = target: ALX1 (Homo sapiens, UniProt Q15699 118-204, L144R)
HESX1 = HESX1 (Homo sapiens, UniProt Q9UBX0 95-180, F115L)
PITX2 = PITX2 (Homo sapiens, UniProt Q99697 72-157)
ALX3 [29] = target: ALX3 (Homo sapiens, UniProt O95076 139-225)
ALX3 [30] = target: ALX3 (Homo sapiens, UniProt O95076 139-225, L168Q)
ALX3 [31] = target: ALX3 (Homo sapiens, UniProt O95076 139-225, L168V)
ALX3 (Homo sapiens, UniProt O95076 139-225, L168V), sequence (O95076 139-225 L168V): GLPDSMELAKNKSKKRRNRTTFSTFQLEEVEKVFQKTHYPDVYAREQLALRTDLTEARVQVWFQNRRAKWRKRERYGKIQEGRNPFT

ALX4 (Homo sapiens, UniProt Q9H161 200-286, Q225E), sequence (Q9H161 200-286 Q225E): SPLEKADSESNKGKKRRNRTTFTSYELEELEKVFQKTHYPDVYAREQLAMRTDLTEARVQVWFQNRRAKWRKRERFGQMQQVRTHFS
ALX4 (Homo sapiens, UniProt Q9H161 200-286), sequence (Q9H161 200-286): as the sequence (Q9H161 200-286 Q225E) above, with E26Q counted along it
ALX3 (Homo sapiens, UniProt O95076 139-225, N203S), sequence (O95076 139-225 N203S): as the sequence (O95076 139-225 L168V) above, with V30L, N65S counted along it
HOXA2 (Homo sapiens, UniProt O43364 129-215, R185K), sequence (O43364 129-215 R185K): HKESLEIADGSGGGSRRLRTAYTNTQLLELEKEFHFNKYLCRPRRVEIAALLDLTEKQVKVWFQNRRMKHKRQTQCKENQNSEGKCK
PRRX1 (Homo sapiens, UniProt P54821 80-166), sequence (P54821 80-166): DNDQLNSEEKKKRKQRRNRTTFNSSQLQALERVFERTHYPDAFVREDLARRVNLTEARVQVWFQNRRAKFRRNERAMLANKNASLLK
ALX3 (Homo sapiens, UniProt O95076 139-225, N203Q), sequence (O95076 139-225 N203Q): as the sequence (O95076 139-225 L168V) above, with V30L, N65Q counted along it
PROP1 (Homo sapiens, UniProt O75360 56-141, R99H), sequence (O75360 56-141 R99H): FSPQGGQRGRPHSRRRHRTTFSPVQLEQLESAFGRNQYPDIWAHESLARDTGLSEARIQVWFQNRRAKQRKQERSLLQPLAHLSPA
HOXB6 (Homo sapiens, UniProt P17509 132-218, K202E), sequence (P17509 132-218 K202E): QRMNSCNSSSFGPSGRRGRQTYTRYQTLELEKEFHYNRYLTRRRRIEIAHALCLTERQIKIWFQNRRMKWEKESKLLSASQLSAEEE
PROP1 (Homo sapiens, UniProt O75360 56-141, F88S), sequence (O75360 56-141 F88S): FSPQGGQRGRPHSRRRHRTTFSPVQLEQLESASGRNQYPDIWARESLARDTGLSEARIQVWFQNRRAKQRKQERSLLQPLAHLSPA
HOXA2 (Homo sapiens, UniProt O43364 129-215), sequence (O43364 129-215): as the sequence (O43364 129-215 R185K) above, with K57R counted along it
PRRX1 (Homo sapiens, UniProt P54821 80-166, F113S), sequence (P54821 80-166 F113S): as the sequence (P54821 80-166) above, with F34S counted along it
PROP1 (Homo sapiens, UniProt O75360 56-141), sequence (O75360 56-141): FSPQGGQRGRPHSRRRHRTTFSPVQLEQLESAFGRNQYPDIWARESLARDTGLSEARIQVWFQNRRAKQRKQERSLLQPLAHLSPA
HOXA2 (Homo sapiens, UniProt O43364 129-215, R185T), sequence (O43364 129-215 R185T): as the sequence (O43364 129-215 R185K) above, with K57T counted along it
HOXA2 (Homo sapiens, UniProt O43364 129-215, Y150S), sequence (O43364 129-215 Y150S): as the sequence (O43364 129-215 R185K) above, with Y22S, K57R counted along it
HOXD13 (Homo sapiens, UniProt P35453 263-343), sequence (P35453 263-343): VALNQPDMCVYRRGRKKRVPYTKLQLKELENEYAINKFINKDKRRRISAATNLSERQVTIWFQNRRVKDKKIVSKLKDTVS
ALX1 (Homo sapiens, UniProt Q15699 118-204, L144R), sequence (Q15699 118-204 L144R): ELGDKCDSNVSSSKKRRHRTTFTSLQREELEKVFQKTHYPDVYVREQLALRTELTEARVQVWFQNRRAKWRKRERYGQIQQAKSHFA
ALX1 (Homo sapiens, UniProt Q15699 118-204, L144V), sequence (Q15699 118-204 L144V): as the sequence (Q15699 118-204 L144R) above, with R27V counted along it
ALX3 (Homo sapiens, UniProt O95076 139-225, L168Q), sequence (O95076 139-225 L168Q): as the sequence (O95076 139-225 L168V) above, with V30Q counted along it
MSX2 (Homo sapiens, UniProt P35548 130-214, F161Y), sequence (P35548 130-214 F161Y): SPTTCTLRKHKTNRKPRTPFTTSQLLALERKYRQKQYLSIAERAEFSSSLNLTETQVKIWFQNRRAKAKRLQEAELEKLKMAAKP
HOXD13 (Homo sapiens, UniProt P35453 263-343, T313A), sequence (P35453 263-343 T313A): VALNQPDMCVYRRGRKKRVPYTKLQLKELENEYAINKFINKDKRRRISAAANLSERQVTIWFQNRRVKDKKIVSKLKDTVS
HESX1, sequence (Q9UBX0 95-180 F115L): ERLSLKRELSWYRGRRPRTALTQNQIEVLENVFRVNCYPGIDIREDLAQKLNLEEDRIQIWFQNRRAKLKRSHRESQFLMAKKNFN
MSX2 (Homo sapiens, UniProt P35548 130-214), sequence (P35548 130-214): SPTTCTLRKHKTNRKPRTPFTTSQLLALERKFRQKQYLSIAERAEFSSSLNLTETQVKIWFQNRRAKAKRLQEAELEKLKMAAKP
HOXB6 (Homo sapiens, UniProt P17509 132-218), sequence (P17509 132-218): as the sequence (P17509 132-218 K202E) above, with E71K counted along it
ALX3 (Homo sapiens, UniProt O95076 139-225), sequence (O95076 139-225): as the sequence (O95076 139-225 L168V) above, with V30L counted along it
MSX2 (Homo sapiens, UniProt P35548 130-214, R199I), sequence (P35548 130-214 R199I): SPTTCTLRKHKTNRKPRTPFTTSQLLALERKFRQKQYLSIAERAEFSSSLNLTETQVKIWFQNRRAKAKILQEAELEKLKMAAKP

AATTTATC
binding signal (ALX4 [1]): 12 upbm affinity estimate (log intensity, higher = more binding, comparable within an allelic series) | binding signal (ALX4 [2]): 11.1 upbm affinity estimate (log intensity, higher = more binding, comparable within an allelic series) | binding signal (HOXD13 [3]): 11 upbm affinity estimate (log intensity, higher = more binding, comparable within an allelic series) | binding signal (PROP1 [4]): 9.59 upbm affinity estimate (log intensity, higher = more binding, comparable within an allelic series) | binding signal (PROP1 [5]): 9.17 upbm affinity estimate (log intensity, higher = more binding, comparable within an allelic series) | binding signal (HOXD13 [6]): 10.9 upbm affinity estimate (log intensity, higher = more binding, comparable within an allelic series) | binding signal (PROP1 [7]): 7.6 upbm affinity estimate (log intensity, higher = more binding, comparable within an allelic series)

ATATGTAA
binding signal (ALX4 [1]): 10.2 upbm affinity estimate (log intensity, higher = more binding, comparable within an allelic series) | binding signal (ALX4 [2]): 9.63 upbm affinity estimate (log intensity, higher = more binding, comparable within an allelic series)

CATATTAA
binding signal (PAX4 [8]): 11.8 upbm affinity estimate (log intensity, higher = more binding, comparable within an allelic series) | binding signal (PAX4 [9]): 12.1 upbm affinity estimate (log intensity, higher = more binding, comparable within an allelic series) | binding signal (HOXB6 [10]): 10 upbm affinity estimate (log intensity, higher = more binding, comparable within an allelic series) | binding signal (ALX3 [11]): 8.63 upbm affinity estimate (log intensity, higher = more binding, comparable within an allelic series) | binding signal (PAX4 [12]): 11.8 upbm affinity estimate (log intensity, higher = more binding, comparable within an allelic series) | binding signal (PAX4 [13]): 10.8 upbm affinity estimate (log intensity, higher = more binding, comparable within an allelic series) | binding signal (PAX4 [14]): 11 upbm affinity estimate (log intensity, higher = more binding, comparable within an allelic series) | binding signal (PAX4 [15]): 11 upbm affinity estimate (log intensity, higher = more binding, comparable within an allelic series) | binding signal (ALX3 [16]): 8.71 upbm affinity estimate (log intensity, higher = more binding, comparable within an allelic series)

GCTGCAGC
binding signal (PAX4 [8]): 9.33 upbm affinity estimate (log intensity, higher = more binding, comparable within an allelic series) | binding signal (PRRX1 [17]): 9.31 upbm affinity estimate (log intensity, higher = more binding, comparable within an allelic series) | binding signal (PAX4 [9]): 9.16 upbm affinity estimate (log intensity, higher = more binding, comparable within an allelic series) | binding signal (HOXA2 [18]): 7.32 upbm affinity estimate (log intensity, higher = more binding, comparable within an allelic series) | binding signal (MSX2 [19]): 9.55 upbm affinity estimate (log intensity, higher = more binding, comparable within an allelic series) | binding signal (PAX4 [12]): 9.38 upbm affinity estimate (log intensity, higher = more binding, comparable within an allelic series) | binding signal (HOXA2 [20]): 10.3 upbm affinity estimate (log intensity, higher = more binding, comparable within an allelic series) | binding signal (PAX4 [13]): 9.33 upbm affinity estimate (log intensity, higher = more binding, comparable within an allelic series) | binding signal (MSX2 [21]): 9.49 upbm affinity estimate (log intensity, higher = more binding, comparable within an allelic series) | binding signal (PAX4 [14]): 9.42 upbm affinity estimate (log intensity, higher = more binding, comparable within an allelic series) | binding signal (MSX2 [22]): 9.48 upbm affinity estimate (log intensity, higher = more binding, comparable within an allelic series) | binding signal (PAX4 [15]): 9.46 upbm affinity estimate (log intensity, higher = more binding, comparable within an allelic series) | binding signal (HOXA2 [23]): 10.6 upbm affinity estimate (log intensity, higher = more binding, comparable within an allelic series) | binding signal (PRRX1 [24]): 9.11 upbm affinity estimate (log intensity, higher = more binding, comparable within an allelic series) | binding signal (HOXA2 [25]): 6.95 upbm affinity estimate (log intensity, higher = more binding, comparable within an allelic series)

AGTCCGGC
binding signal (PAX4 [8]): 9.22 upbm affinity estimate (log intensity, higher = more binding, comparable within an allelic series) | binding signal (PAX4 [9]): 9.22 upbm affinity estimate (log intensity, higher = more binding, comparable within an allelic series) | binding signal (HOXB6 [10]): 8.99 upbm affinity estimate (log intensity, higher = more binding, comparable within an allelic series) | binding signal (PAX4 [12]): 9.29 upbm affinity estimate (log intensity, higher = more binding, comparable within an allelic series) | binding signal (PAX4 [13]): 9.3 upbm affinity estimate (log intensity, higher = more binding, comparable within an allelic series) | binding signal (PAX4 [14]): 9.32 upbm affinity estimate (log intensity, higher = more binding, comparable within an allelic series) | binding signal (PAX4 [15]): 9.3 upbm affinity estimate (log intensity, higher = more binding, comparable within an allelic series) | binding signal (HOXB6 [26]): 8.89 upbm affinity estimate (log intensity, higher = more binding, comparable within an allelic series)

AATTATGT
binding signal (PAX4 [8]): 11.6 upbm affinity estimate (log intensity, higher = more binding, comparable within an allelic series) | binding signal (PRRX1 [17]): 11 upbm affinity estimate (log intensity, higher = more binding, comparable within an allelic series) | binding signal (PAX4 [9]): 12.1 upbm affinity estimate (log intensity, higher = more binding, comparable within an allelic series) | binding signal (ALX1 [27]): 11.4 upbm affinity estimate (log intensity, higher = more binding, comparable within an allelic series) | binding signal (PAX4 [12]): 11.8 upbm affinity estimate (log intensity, higher = more binding, comparable within an allelic series) | binding signal (ALX1 [28]): 11.1 upbm affinity estimate (log intensity, higher = more binding, comparable within an allelic series) | binding signal (PAX4 [13]): 10.7 upbm affinity estimate (log intensity, higher = more binding, comparable within an allelic series) | binding signal (PAX4 [14]): 11 upbm affinity estimate (log intensity, higher = more binding, comparable within an allelic series) | binding signal (PROP1 [4]): 11 upbm affinity estimate (log intensity, higher = more binding, comparable within an allelic series) | binding signal (PROP1 [5]): 10.7 upbm affinity estimate (log intensity, higher = more binding, comparable within an allelic series) | binding signal (PROP1 [7]): 7.74 upbm affinity estimate (log intensity, higher = more binding, comparable within an allelic series) | binding signal (HESX1): 7.75 upbm affinity estimate (log intensity, higher = more binding, comparable within an allelic series) | binding signal (PAX4 [15]): 11 upbm affinity estimate (log intensity, higher = more binding, comparable within an allelic series) | binding signal (PRRX1 [24]): 13.3 upbm affinity estimate (log intensity, higher = more binding, comparable within an allelic series)

GAGGCACC
binding signal (ALX4 [1]): 8.21 upbm affinity estimate (log intensity, higher = more binding, comparable within an allelic series) | binding signal (ALX4 [2]): 8.22 upbm affinity estimate (log intensity, higher = more binding, comparable within an allelic series) | binding signal (HOXA2 [18]): 7.41 upbm affinity estimate (log intensity, higher = more binding, comparable within an allelic series) | binding signal (ALX3 [11]): 7.66 upbm affinity estimate (log intensity, higher = more binding, comparable within an allelic series) | binding signal (PITX2): 7.88 upbm affinity estimate (log intensity, higher = more binding, comparable within an allelic series) | binding signal (HOXA2 [20]): 10.5 upbm affinity estimate (log intensity, higher = more binding, comparable within an allelic series) | binding signal (ALX3 [29]): 7.72 upbm affinity estimate (log intensity, higher = more binding, comparable within an allelic series) | binding signal (ALX3 [30]): 7.51 upbm affinity estimate (log intensity, higher = more binding, comparable within an allelic series) | binding signal (ALX3 [31]): 7.67 upbm affinity estimate (log intensity, higher = more binding, comparable within an allelic series) | binding signal (HOXA2 [23]): 10.4 upbm affinity estimate (log intensity, higher = more binding, comparable within an allelic series) | binding signal (ALX3 [16]): 7.65 upbm affinity estimate (log intensity, higher = more binding, comparable within an allelic series) | binding signal (HOXA2 [25]): 7.42 upbm affinity estimate (log intensity, higher = more binding, comparable within an allelic series)
